Six compounds from PubChem BioAssay can be followed below.

Calls of active or inactive are those of the source.

Assay [1] is described as follows: binders of probe aFSTL3 on microarray, primary screen, stem cell growth factor project, biochemical, small-molecule microarray, fluorescence 635/667 (AID 1064).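 Also: measures binding of the biotinylated anti-FSTL3 antibody to printed compounds.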 To be noted: higher = more signal.
Assay [2] is described as follows: binders from COS7 lysate, DM2A8 probe, primary screen, torsin A project, cell lysate, small-molecule microarray, fluorescence 635/667 (AID 1065). Conditions: higher = more signal, COS7 lysate expressing mutant human TOR1A.
Assay [3] in a line: binders of probe aFGF2 on microarray, primary screen, stem cell growth factor project, biochemical, small-molecule microarray, fluorescence 635/667 (AID 1067).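 Also: measures binding of biotinylated aFGF2 protein to printed compounds on slides; z-score merges feature fluorescence and signal-to-noise across triplicate slides.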 To be noted: higher = more signal.
A short description of assay [4]: binders of probe aFGF10 on microarray, primary screen, stem cell growth factor project, biochemical, small-molecule microarray, fluorescence 635/667 (AID 1071).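 Also: score merges 667 nm spot intensity and signal to noise from triplicate slides.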 To be noted: higher = more signal.
Assay [5] has as its target Neurogenic locus notch homolog protein 2 (Homo sapiens) (UniProt Q04721). Put plainly: Notch2 binders on small-molecule microarrays, primary screen, biochemical, small-molecule microarray, 635 nm fluorescence, stem cell growth factors (AID 1073). Conditions: Notch2 binding, higher = more signal.
Assay [6] has as its target Pro-neuregulin-1, membrane-bound isoform (Homo sapiens) (UniProt Q02297). Put plainly: NRG1 binders on small-molecule microarrays, primary screen, psychiatric disease protein project, biochemical, small-molecule microarray, fluorescence 635/667 (AID 1075).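 Also: score combines 667 nm spot fluorescence with signal to noise.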 Conditions: NRG1 binding, 635 nm fluorescence, higher = more signal.
For assay [7], the system named is Neuregulin-1 EGF-like domain. Put plainly: binders of neuregulin-1 EGF-like domain, primary screen, biochemical, small-molecule microarray, 635 nm fluorescence (AID 1081).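 Also: binding of the protein to compounds printed on small-molecule microarray slides.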 To be noted: small-molecule microarray binding, higher = more signal.
The nature of assay [8]: FRG1 promoter luciferase signal modulators, primary screen, FRG1 inhibition for FSHD, cell-based, C2C12 myotubes, firefly/Renilla luciferase, luminescence (AID 1084). To be noted: higher = more signal, called active from +8 up or from −8 down.
The nature of assay [9]: binders of probe aFST on microarray, primary screen, stem cell growth factor project, biochemical, small-molecule microarray, fluorescence 635/667 (AID 1086).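 Also: score merges 667 nm fluorescence with signal-to-noise of each printed compound spot.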 Conditions: higher = more signal.
The nature of assay [10]: binders of probe aHhip on microarray, primary screen, stem cell growth factor project, biochemical, small-molecule microarray, fluorescence 635/667 (AID 1087).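 Also: score merges spot fluorescence at 667nm with spot signal to noise ratio.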 To be noted: higher = more signal.
Assay [11] relates to PRMT1 (protein arginine N-methyltransferase 1). Put plainly: PRMT1 binders on small-molecule microarrays, primary screen, biochemical, small-molecule microarray, 635 nm fluorescence (AID 1088).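 Also: binding of Prmt1 protein to compounds spotted on small-molecule microarray slides.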 Conditions: small-molecule microarray binding, higher = more signal.
Assay [12] is described as follows: yeast growth modulation, basal conditions, primary screen, YJM789 clinical isolate, OD600, 24 h (AID 1089).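 Also: growth of clinical yeast isolate S. cerevisiae YJM 789 seeded 1000 cells per well; test concentration not given here.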 Conditions: S. cerevisiae YJM789 growth, higher = more signal, called active from +8 up or from −8 down.
Assay [13] in a line: fission yeast growth modulation, primary screen, strain 972, OD600, 24 h, no modulator (AID 1090).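 Also: basal condition with compound alone and no growth modifier present; test concentration not given here.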 To be noted: S. pombe 972 growth, higher = more signal, called active from +8 up or from −8 down.
Assay [14] in a line: S. cerevisiae growth modulation with rapamycin, primary screen, strain BY4716, OD600, 96 h (AID 1091). Also: test concentration not given here. Conditions: higher = more signal, called active from +8 up or from −8 down.
In assay [15] the target is Torsin-1A-interacting protein 2 (Homo sapiens) (UniProt Q8NFQ8). Put plainly: LULL1 binders on small-molecule microarray, primary screen, cell lysate, human LULL1 lysate, 635/667 nm fluorescence (AID 1092).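 Also: score merges per-feature 667 nm fluorescence with signal-to-noise.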 Conditions: hLULL1 lysate binding, 635 nm fluorescence, higher = more signal.
Assay [16] can be described thus: E. coli growth modulation, two-sided OD650, primary screen, E. coli filamentation project, strain DRC41, 24 h (AID 1093).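 Also: MC1000 strain lacking acrAB efflux and sulA so SOS filamentation is blocked; test concentration not given here.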 Conditions: OD650, 24 h, higher = more signal, called active from +8 up or from −8 down.
Assay [17] in a line: small-molecule microarray binders of probe aLefty2, primary screen, biochemical, biotinylated probe, 635/667 nm fluorescence (AID 1094).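 Also: score merges spot fluorescence near 667 nm with spot signal-to-noise ratio.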 Conditions: higher = more signal.
The subject of assay [18] is Noggin (protein binding on small-molecule microarray). Put plainly: Noggin binders on small-molecule microarray, primary screen, biochemical, 635/667 nm fluorescence (AID 1095).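 Also: score merges 667 nm feature fluorescence with signal to noise over triplicate slides.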 To be noted: 635 nm fluorescence, higher = more signal.
In assay [19] the target is Neurogenic locus notch homolog protein 3 (Homo sapiens) (UniProt Q9UM47). Put plainly: NOTCH3 binders on small-molecule microarray, primary screen, biochemical, 635/667 nm fluorescence (AID 1096). To be noted: NOTCH3 binding, 635 nm fluorescence, higher = more signal.
A short description of assay [20]: small-molecule microarray binders of probe aEGFR, primary screen, biochemical, biotinylated probe, 635/667 nm fluorescence (AID 1097).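 Also: probe is a biotinylated anti-EGFR antibody binding compounds printed on slides; score combines fluorescence near 667 nm and signal to noise of each spot.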 To be noted: higher = more signal.

Chain of Neurogenic locus notch homolog protein 2 (Homo sapiens) (Q04721 whole entry, looked up, canonical isoform): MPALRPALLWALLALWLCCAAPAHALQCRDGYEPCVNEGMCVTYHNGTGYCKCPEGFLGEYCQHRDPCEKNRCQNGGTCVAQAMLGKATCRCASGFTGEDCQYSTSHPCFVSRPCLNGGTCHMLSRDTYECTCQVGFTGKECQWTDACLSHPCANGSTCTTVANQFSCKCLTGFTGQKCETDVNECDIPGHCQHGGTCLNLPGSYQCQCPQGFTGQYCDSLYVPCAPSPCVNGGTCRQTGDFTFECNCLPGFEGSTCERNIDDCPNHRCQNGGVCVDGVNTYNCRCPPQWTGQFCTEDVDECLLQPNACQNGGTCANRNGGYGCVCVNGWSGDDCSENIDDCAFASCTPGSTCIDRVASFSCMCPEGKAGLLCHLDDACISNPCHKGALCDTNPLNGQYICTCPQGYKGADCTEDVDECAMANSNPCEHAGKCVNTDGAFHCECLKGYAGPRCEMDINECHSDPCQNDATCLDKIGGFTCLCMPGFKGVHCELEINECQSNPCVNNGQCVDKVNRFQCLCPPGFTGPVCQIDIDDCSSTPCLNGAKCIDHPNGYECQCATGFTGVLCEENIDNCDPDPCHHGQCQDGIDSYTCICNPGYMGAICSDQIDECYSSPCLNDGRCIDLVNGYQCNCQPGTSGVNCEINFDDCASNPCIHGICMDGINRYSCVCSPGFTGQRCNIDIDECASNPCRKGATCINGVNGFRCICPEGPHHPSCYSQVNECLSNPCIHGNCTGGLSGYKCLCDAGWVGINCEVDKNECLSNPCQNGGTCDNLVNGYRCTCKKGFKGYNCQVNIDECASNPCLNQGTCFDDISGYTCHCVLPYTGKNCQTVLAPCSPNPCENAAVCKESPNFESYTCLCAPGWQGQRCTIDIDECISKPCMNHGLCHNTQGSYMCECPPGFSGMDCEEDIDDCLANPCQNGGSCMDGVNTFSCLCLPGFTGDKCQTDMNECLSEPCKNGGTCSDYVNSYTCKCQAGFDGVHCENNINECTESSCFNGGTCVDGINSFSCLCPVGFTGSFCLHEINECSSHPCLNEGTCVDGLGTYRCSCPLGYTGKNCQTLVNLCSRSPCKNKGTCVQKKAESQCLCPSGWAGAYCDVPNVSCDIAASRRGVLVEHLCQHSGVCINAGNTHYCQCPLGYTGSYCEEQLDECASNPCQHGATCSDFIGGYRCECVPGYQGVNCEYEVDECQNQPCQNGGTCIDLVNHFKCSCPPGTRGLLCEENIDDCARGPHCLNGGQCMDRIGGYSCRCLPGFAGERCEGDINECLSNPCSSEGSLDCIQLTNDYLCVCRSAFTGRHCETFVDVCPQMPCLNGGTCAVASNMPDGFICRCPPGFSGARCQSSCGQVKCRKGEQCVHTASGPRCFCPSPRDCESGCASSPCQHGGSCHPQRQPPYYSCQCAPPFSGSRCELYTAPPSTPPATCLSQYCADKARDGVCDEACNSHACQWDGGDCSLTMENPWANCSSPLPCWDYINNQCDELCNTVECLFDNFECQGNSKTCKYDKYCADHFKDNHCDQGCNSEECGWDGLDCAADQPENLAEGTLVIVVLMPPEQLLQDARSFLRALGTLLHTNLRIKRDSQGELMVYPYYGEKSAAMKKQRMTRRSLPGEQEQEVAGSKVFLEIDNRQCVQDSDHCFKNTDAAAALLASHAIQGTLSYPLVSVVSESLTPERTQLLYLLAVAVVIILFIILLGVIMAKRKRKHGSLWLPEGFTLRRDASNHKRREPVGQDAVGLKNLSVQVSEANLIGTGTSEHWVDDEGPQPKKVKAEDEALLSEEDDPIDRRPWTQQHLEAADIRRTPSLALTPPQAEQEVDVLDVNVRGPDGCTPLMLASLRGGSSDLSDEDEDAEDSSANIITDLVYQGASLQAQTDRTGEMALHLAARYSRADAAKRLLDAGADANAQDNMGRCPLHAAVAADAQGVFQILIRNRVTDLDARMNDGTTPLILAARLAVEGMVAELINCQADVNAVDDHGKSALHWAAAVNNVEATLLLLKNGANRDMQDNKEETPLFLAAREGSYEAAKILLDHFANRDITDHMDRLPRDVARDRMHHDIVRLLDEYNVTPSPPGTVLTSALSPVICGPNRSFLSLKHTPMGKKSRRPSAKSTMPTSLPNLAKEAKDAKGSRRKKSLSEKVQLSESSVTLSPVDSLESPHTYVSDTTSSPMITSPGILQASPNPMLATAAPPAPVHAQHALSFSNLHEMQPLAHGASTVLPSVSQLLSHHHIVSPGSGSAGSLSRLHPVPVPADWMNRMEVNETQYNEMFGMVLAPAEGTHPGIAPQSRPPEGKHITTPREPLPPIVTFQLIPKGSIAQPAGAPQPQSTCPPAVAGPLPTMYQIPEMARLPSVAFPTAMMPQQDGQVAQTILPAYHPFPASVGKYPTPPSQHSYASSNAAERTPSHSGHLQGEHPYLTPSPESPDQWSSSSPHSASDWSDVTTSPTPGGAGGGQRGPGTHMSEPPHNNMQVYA
Chain of Torsin-1A-interacting protein 2 (Homo sapiens) (Q8NFQ8 whole entry, looked up): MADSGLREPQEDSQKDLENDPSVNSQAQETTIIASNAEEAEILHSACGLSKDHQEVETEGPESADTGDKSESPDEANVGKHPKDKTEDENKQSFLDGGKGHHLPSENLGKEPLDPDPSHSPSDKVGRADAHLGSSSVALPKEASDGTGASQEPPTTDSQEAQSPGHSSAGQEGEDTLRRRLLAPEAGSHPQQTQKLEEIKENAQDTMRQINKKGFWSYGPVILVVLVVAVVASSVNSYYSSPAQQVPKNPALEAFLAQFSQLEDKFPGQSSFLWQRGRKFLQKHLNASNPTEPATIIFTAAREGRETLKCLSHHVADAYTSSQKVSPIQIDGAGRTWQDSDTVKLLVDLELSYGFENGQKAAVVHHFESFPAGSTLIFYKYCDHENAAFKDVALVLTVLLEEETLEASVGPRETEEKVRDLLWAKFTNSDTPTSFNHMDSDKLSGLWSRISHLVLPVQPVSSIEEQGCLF
Chain of Pro-neuregulin-1, membrane-bound isoform (Homo sapiens) (Q02297 whole entry, looked up, the tested form may be a part, canonical isoform): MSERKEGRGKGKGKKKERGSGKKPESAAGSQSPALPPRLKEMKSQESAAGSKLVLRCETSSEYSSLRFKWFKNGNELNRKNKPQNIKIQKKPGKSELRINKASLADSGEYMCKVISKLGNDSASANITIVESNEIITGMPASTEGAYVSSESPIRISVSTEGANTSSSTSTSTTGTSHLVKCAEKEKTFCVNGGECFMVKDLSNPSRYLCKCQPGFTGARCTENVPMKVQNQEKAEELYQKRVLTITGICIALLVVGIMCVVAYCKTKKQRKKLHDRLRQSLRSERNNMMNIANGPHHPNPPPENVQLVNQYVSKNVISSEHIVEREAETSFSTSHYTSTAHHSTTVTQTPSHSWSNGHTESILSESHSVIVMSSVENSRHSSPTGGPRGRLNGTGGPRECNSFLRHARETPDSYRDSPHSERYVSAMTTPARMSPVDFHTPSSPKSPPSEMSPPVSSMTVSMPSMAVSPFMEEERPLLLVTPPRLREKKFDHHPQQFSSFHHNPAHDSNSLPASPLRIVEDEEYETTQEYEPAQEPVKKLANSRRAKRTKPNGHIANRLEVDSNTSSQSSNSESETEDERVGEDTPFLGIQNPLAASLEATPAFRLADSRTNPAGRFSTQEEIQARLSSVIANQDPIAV

Consider `COCC1=C([C@H](O)CCc2ccccc2)[C@H](CO)[C@@H]2C(=O)N(C)C(=O)[C@@H]2C1`, for which the composite z-score in [1] was -0.479; in [2], 0.24; in [3], -0.235; in assay [4], 0.367; in assay [5], 0.396; in assay [6], 0.378. In addition, the composite z-score is 0.15 in [7]; -0.0346 in assay [9]; -0.226 in [10]; 0.267 in [11]; 0.258 in assay [15]; -0.184 in [17]. In addition, the composite z-score in [18] is 0.396; in assay [19], -0.351; in assay [20] it was -0.106. For the same compound, the z-score is -2.22 (inactive) in assay [8]; 0.119 (inactive) in [12]; -0.551 (inactive) in assay [13]; 0.165 (inactive) in assay [14]; 1.99 (inactive) in assay [16].
In the case of `C=CC[C@@]1(C(=O)NCC(O)CO)N=C(c2ccc(OCCCO)cc2)O[C@@H]1c1ccccc1` (stereo not given in full), the composite z-score in assay [1] was 1.49; in assay [2], 2.09; in assay [3] it was 0.255; in assay [4], 0.44; in assay [5], -0.565; in assay [6], 1.64. Further, the composite z-score came out at 0.845 in [7]; 0.872 in [9]; 0.108 in assay [10]; 1.4 in assay [11]; 3.12 in assay [15]; 0.344 in assay [17]. The composite z-score in assay [18] was 0.315; in [19] it was 0.0815; in assay [20], 0.168. Further, the z-score in assay [8] was -1.09 (inactive); in [12] it was -0.646 (inactive); in assay [13] it was -1.17 (inactive); in [14], -1.12 (inactive); in [16], 0.727 (inactive).
Turning to `O=C(CS)NCCCCCNC(=O)[C@@H]1C[C@@H]2C(=O)N3CCC[C@H]3C(=O)N2[C@@H]1c1ccc(O)cc1`, the composite z-score was 0.344 in [1]; 0.282 in assay [2]; -0.0333 in assay [3]; 0.354 in assay [4]; -0.677 in assay [5]; 0.33 in assay [6]. Moreover, the composite z-score in assay [7] is 1.32; in assay [9], -0.0412; in [10] it was 0.127; in assay [11] it was 1.09; in [15] it was 2.81; in assay [17], -0.0279. Further, the composite z-score in assay [18] is -0.0286; in assay [19] it was 0.164; in assay [20], -0.118. Also, the z-score in assay [8] is 0.0995 (inactive); in [12], -0.0524 (inactive); in assay [13] it was -0.207 (inactive); in [14] it was 0.0036 (inactive); in assay [16], 0.0681 (inactive).
Take `COC(=O)C(CC#Cc1ccc2c(c1)[C@]1(C(=O)N2)[C@H](C(=O)N2CCc3cc(OC)c(OC)cc3C2)[C@H]2C(=O)O[C@H](c3ccccc3)[C@H](c3ccccc3)N2[C@@H]1c1ccc(OCCO)cc1)C(=O)OC`: the composite z-score in [1] was -0.295; in [2], 1.53; in assay [3], -0.145; in assay [4] it was 0.945; in assay [5] it was 1.54; in assay [6], 1.75. For the same compound, the composite z-score was 1.31 in assay [7]; 0.672 in assay [9]; 0.0373 in assay [10]; 1.55 in assay [11]; 2.82 in [15]; 0.128 in assay [17]. The figures for the composite z-score in assay [18], in [19] and in [20] were 1.3, 1.07 and 0.174, respectively. The z-score in [8] was 0.732 (inactive); in assay [12], 3.22 (inactive); in assay [13], 1.63 (inactive); in assay [14] it was 5.29 (inactive); in assay [16] it was 0.37 (inactive).
Take `O=C1O[C@H](c2ccccc2)[C@H](c2ccccc2)N2[C@H]1[C@@H](C(=O)NC[C@H](O)c1ccccc1)[C@]1(C(=O)Nc3ccccc31)[C@H]2c1ccccc1OCCO`: the composite z-score in [1] was 0.0095; in assay [2], 0.142; in assay [3], -0.0024; in [4], 0.555; in [5] it was 0.0225; in assay [6] it was 0.851. The composite z-score in assay [7] was 1.2; in assay [9], -0.821; in assay [10], -0.445; in [11], 1.55; in assay [15], 2.92; in [17] it was -0.181. Also, the composite z-score in [18] was 1.71; in assay [19], 0.723; in assay [20] it was -0.109. Also, the z-score in assay [8] is -1.13 (inactive); in [12], 0.837 (inactive); in assay [13], 0.468 (inactive); in [14] it was 4.03 (inactive); in assay [16], 2.05 (inactive).
For the compound `C=C(C)[C@@H]1CC=C(C(O)C2C=CC3C(=O)N(C4CCCCC4)C(=O)C3N2Nc2ccc(OC)cc2)CC1` (stereo not given in full), the composite z-score is -0.128 in assay [1]; 0.103 in assay [2]; 0.156 in assay [3]; 0.594 in assay [4]; 1.45 in assay [5]; 1.2 in assay [6]. The composite z-score in [7] was 1.02; in assay [9] it was 1.32; in assay [10], -0.41; in [11] it was 1.55; in assay [15], 3.27; in assay [17], -0.0009. Moreover, the composite z-score in [18] is 0.593; in assay [19], 1.07; in assay [20] it was -0.0034. Also, the z-score in assay [8] is 0.0512 (inactive); in assay [12], 0.188 (inactive); in assay [13], 0.707 (inactive); in [14] it was 0.785 (inactive); in [16], -0.357 (inactive).
